Test results from PubChem BioAssay (Tox21).
Inconclusive results are not listed. The source made the active and inactive calls. The call rests on the fitted dose curve.

Key:
[1] = molecular target: Acetylcholinesterase (Homo sapiens) (UniProt P22303); assay: Acetylcholinesterase (AChE) small molecule antagonists: colormetric cell-based qHTS assay (AID 1347395); conditions: SH-SY5Y cells AChE activity, colorimetric (Ellman); series mostly up to 115 µM; further: nearly all actives have a fitted effect of over 30% in size
Acetylcholinesterase (Homo sapiens), sequence (P22303 whole entry, looked up): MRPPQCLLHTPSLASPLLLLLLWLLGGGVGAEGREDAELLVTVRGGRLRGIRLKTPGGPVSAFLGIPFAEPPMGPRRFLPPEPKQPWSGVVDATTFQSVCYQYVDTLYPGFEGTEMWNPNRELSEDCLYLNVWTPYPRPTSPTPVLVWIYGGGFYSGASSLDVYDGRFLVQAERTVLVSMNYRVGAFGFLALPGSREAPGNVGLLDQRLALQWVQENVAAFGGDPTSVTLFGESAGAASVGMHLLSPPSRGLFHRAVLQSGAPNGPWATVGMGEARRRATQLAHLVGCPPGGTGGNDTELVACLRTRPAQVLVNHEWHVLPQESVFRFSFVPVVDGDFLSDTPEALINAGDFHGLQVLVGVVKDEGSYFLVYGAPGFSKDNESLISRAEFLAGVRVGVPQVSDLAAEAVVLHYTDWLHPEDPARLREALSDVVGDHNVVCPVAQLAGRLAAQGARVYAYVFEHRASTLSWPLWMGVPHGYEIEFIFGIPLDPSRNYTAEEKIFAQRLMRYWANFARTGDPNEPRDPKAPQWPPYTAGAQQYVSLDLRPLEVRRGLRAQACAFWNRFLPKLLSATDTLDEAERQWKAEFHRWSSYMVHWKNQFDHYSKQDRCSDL
Summary of the method: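 Neuroblastoma line SH-SY5Y supplied the enzyme; cells were preincubated with compound for 30 min at 37 C and 5% CO2. Acetylthiocholine with DTNB was then added for 90 min at 37 C, and thiocholine was measured by colour.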

[2] = molecular target: Acetylcholinesterase (Homo sapiens) (UniProt P22303); assay: Acetylcholinesterase (AChE) small molecule antagonists: enzyme-based qHTS assay (AID 1347397); conditions: Potency: AChE enzyme activity inhibition; outcome: AChE enzyme activity inhibition; series mostly up to 115 µM; further: nearly all actives have a fitted effect of over 55% in size
Summary of the method: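 Recombinant human AChE, dispensed at 50 mU/mL, was preincubated with Tox21 10K compounds or DMSO vehicle for 30 min at room temperature. DTNB plus acetylthiocholine was then added, and thiocholine was measured colorimetrically after a further 10 min.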

[3] = molecular target: Acetylcholinesterase (Homo sapiens) (UniProt P22303); assay: Acetylcholinesterase (AChE) small molecule antagonists: fluorescence cell-based qHTS assay (AID 1347398); conditions: SH-SY5Y cells; Potency: AChE activity; outcome: AChE activity; series mostly up to 115 µM; further: nearly all actives have a fitted effect of over 50% in size; further: potency means the concentration at half of the fitted maximal effect
Summary of the method: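 Human SH-SY5Y cells were plated overnight at 37 C, exposed to compound for 30 min at 37 C, 5% CO2, then given acetylthiocholine plus Thiolite Green for 40 min at room temperature; thiocholine fluorescence (Ex/Em 490/520 nm) reports endogenous AChE activity.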

[4] = molecular target: Acetylcholinesterase (Homo sapiens) (UniProt P22303); assay: Acetylcholinesterase (AChE) small molecule antagonists: enzyme-based qHTS assay with human liver microsomes (AID 1347399); conditions: Potency: qHTS inhibition; outcome: qHTS inhibition; series mostly up to 115 µM; further: nearly all actives have a fitted effect of over 60% in size
Summary of the method: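 Recombinant human AChE (50 mU/mL in the enzyme mix) and human liver microsomes (0.25 mg/mL final) were preincubated with compound and NADPH (0.25 mg/mL final) for 30 min at 37 C. Acetylthiocholine/DTNB was then added; thiocholine was read colorimetrically after 10 min at room temperature.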
On the % scale 0 is the no-effect control and ±100 the full control effect.

COc1cc2c(cc1OC)-c1cc(=Nc3c(C)cc(C)cc3C)n(C)c(=O)n1CC2
inactive: Potency [1] | Potency [2] | Potency [3] | Potency [4]

O=Nc1ccc(NO)cc1
inactive: Potency [1] | Potency [2] | Potency [3] | Potency [4]

CC(C)(N)CO
inactive: Potency [1] | Potency [2] | Potency [3] | Potency [4]

C[C@H]1[C@H](NC(=O)/C(=N/OC(C)(C)C(=O)O)c2csc(N)n2)C(=O)N1S(=O)(=O)O (stereo in doubt)
inactive: Potency [1] | Potency [2] | Potency [3] | Potency [4]

CCCCCC(=O)O[C@]1(C(C)=O)CC[C@H]2[C@@H]3CCC4=CC(=O)CC[C@]4(C)[C@H]3CC[C@@]21C
inactive: Potency [1] | Potency [2] | Potency [3] | Potency [4]

CCCCC(CC)COC(=O)/C=C\C(=O)OCC(CC)CCCC (stereo not given)
inactive: Potency [1] | Potency [2] | Potency [3] | Potency [4]

CCc1ccc2c(c1)C(=O)c1ccccc1C2=O
inactive: Potency [1] | Potency [2] | Potency [3] | Potency [4]

NCc1cccc(CN)c1
inactive: Potency [1] | Potency [2] | Potency [3] | Potency [4]

C[C@@H]1C[C@H]2[C@@H]3CCC4=CC(=O)C=C[C@]4(C)[C@@]3(F)[C@@H](O)C[C@]2(C)[C@H]1C(=O)CO
inactive: Potency [1] | Potency [2] | Potency [3] | Potency [4]

CCC(C)(O)CCCC(C)C (stereo not given)
inactive: Potency [1] | Potency [2] | Potency [3] | Potency [4]

CCCCCCOc1ccc(O)cc1
inactive: Potency [1] | Potency [2] | Potency [3] | Potency [4]

CC(=O)O[C@H]1C[C@@H]2CC[C@@]1(C)C2(C)C
inactive: Potency [1] | Potency [2] | Potency [3] | Potency [4]

CCCCCCCCS
inactive: Potency [1] | Potency [2] | Potency [3] | Potency [4]

CC(C)(C)C1CCC(O)CC1 (stereo not given)
inactive: Potency [1] | Potency [2] | Potency [3] | Potency [4]

C=CC(=O)OCC1CC2CC1C1CCC(COC(=O)C=C)C21 (stereo not given)
inactive: Potency [1] | Potency [2] | Potency [3] | Potency [4]

CCCCCCCCCCCCCC(=O)OC(C)C
inactive: Potency [1] | Potency [2] | Potency [3] | Potency [4]

CC(NN)c1ccccc1 (stereo not given)
inactive: activity, negative = inhibition [1] 1.5% [at 23.6 µM] | activity change, negative = inhibition [2] 0.277% [at 23.6 µM] | activity change, negative = inhibition [3] 0.294% [at 23.8 µM] | activity change, negative = inhibition [4] 1.27% [at 23.6 µM]

O=C1OC(O)C(C(Cl)Cl)=C1Cl (stereo not given)
inactive: Potency [1] | Potency [2] | Potency [3] | Potency [4]

O=S(=O)(O)c1cccc(S(=O)(=O)O)c1
inactive: Potency [1] | Potency [2] | Potency [3] | Potency [4]

Cc1cn([C@H]2C[C@H](F)[C@@H](CO)O2)c(=O)[nH]c1=O
inactive: Potency [1] | Potency [2] | Potency [3] | Potency [4]

C=C1c2cccc(O)c2C(O)=C2C(=O)[C@]3(O)C(O)=C(C(N)=O)C(=O)[C@@H](N(C)C)[C@@H]3[C@@H](O)[C@H]12
inactive: Potency [1] | Potency [2] | Potency [3] | Potency [4]

CCOC(=O)NCCC[Si](OCC)(OCC)OCC
inactive: Potency [1] | Potency [2] | Potency [3] | Potency [4]

NC(N)=Nc1nc(CSCC/C(N)=N/S(N)(=O)=O)cs1
inactive: Potency [1] | Potency [2] | Potency [3] | Potency [4]

CC(=O)OC(C)C
inactive: Potency [1] | Potency [2] | Potency [3] | Potency [4]

CCCCCCCOC(=O)CCC
inactive: Potency [1] | Potency [2] | Potency [3] | Potency [4]

COc1ccccc1Oc1c(NS(=O)(=O)c2ccc(C(C)(C)C)cc2)nc(-c2ncccn2)nc1OCCO
inactive: Potency [1] | Potency [2] | Potency [3] | Potency [4]

COCc1c(C(C)C)nc(C(C)C)c(/C=C/[C@@H](O)C[C@@H](O)CC(=O)O)c1-c1ccc(F)cc1
inactive: Potency [1] | Potency [2] | Potency [3] | Potency [4]

Nc1ccc2cc3ccccc3cc2c1
inactive: Potency [1] | Potency [2] | Potency [3] | Potency [4]

CCCCCCCC/C=C\CCCCCCCC(=O)NCc1ccc(O)c(OC)c1
inactive: Potency [1] | Potency [2] | Potency [3] | Potency [4]

CC(C)CCCCCCCOC(=O)CCCCC(=O)OCCCCCCCC(C)C
inactive: Potency [1] | Potency [2] | Potency [3] | Potency [4]

CC(C)OCCO
inactive: Potency [1] | Potency [2] | Potency [3] | Potency [4]

O=S(=O)(O)c1ccc2nc(-c3ccccc3)[nH]c2c1
inactive: Potency [1] | Potency [2] | Potency [3] | Potency [4]

Nc1c(I)cc(I)c(C(=O)N(CCC(=O)O)c2ccccc2)c1I
inactive: Potency [1] | Potency [2] | Potency [3] | Potency [4]

O[C@@H]([C@H](O)[C@H](O)CBr)[C@H](O)CBr
inactive: Potency [1] | Potency [2] | Potency [3] | Potency [4]

CCCCCOc1ccc(C2SC(=O)NC2=O)cc1OCC (stereo not given)
inactive: Potency [1] | Potency [2] | Potency [3] | Potency [4]

CNC(=O)N(c1ccccc1)c1ccccc1
active: Potency [3] 35.7 µM
inactive: Potency [1] | Potency [2] | Potency [4]

Cc1cc(O)c(C)c(C)c1O
inactive: Potency [1] | Potency [2] | Potency [3] | Potency [4]

C=CC(=O)CC
inactive: Potency [1] | Potency [2] | Potency [3] | Potency [4]

CCOC(C)=O
inactive: Potency [1] | Potency [2] | Potency [3] | Potency [4]

Nc1cc(S(=O)(=O)O)ccc1S(=O)(=O)O
inactive: Potency [1] | Potency [2] | Potency [3] | Potency [4]

Nc1c[n+](N2CCOCC2)no1
inactive: Potency [1] | Potency [2] | Potency [3] | Potency [4]

CCOC(=O)CC(=O)c1ccccc1
inactive: Potency [1] | Potency [2] | Potency [3] | Potency [4]

O=Cc1ccc(Cl)c(Cl)c1
inactive: Potency [1] | Potency [2] | Potency [3] | Potency [4]

Cc1ccccc1C(=O)Nc1ccc(C(=O)N2CCCC(O)c3cc(Cl)ccc32)c(C)c1 (stereo not given)
inactive: Potency [1] | Potency [2] | Potency [3] | Potency [4]

O=C(CCNNC(=O)c1ccncc1)NCc1ccccc1
inactive: Potency [1] | Potency [2] | Potency [3] | Potency [4]

CC(C)NCC(O)COc1ccc(COCCOC(C)C)cc1 (stereo not given)
inactive: Potency [1] | Potency [2] | Potency [3] | Potency [4]

C/C=C/C(=O)CCCC
inactive: Potency [1] | Potency [2] | Potency [3] | Potency [4]

C=CCc1ccc(OC)c(OC)c1
inactive: Potency [1] | Potency [2] | Potency [3] | Potency [4]

FC(F)(F)C(Cl)Br (stereo not given)
inactive: Potency [1] | Potency [2] | Potency [3] | Potency [4]

CN1CCN(C2Cc3ccccc3Sc3ccc(Cl)cc32)CC1 (stereo not given)
inactive: Potency [1] | Potency [2] | Potency [3] | Potency [4]

N[C@@H](CCC(=O)O)C(=O)O
inactive: Potency [1] | Potency [2] | Potency [3] | Potency [4]

COCC(C)N (stereo not given)
inactive: Potency [1] | Potency [2] | Potency [3] | Potency [4]

N[C@@H](COP(=O)(O)O)C(=O)O
inactive: activity, negative = inhibition [1] 0.067% [at 23.6 µM] | activity change, negative = inhibition [2] 1.8% [at 23.6 µM] | activity change, negative = inhibition [3] 4.21% [at 23.8 µM] | activity change, negative = inhibition [4] 4.37% [at 23.6 µM]

CCC(=O)O[C@H]1[C@H](O[C@@H]2[C@@H](C)[C@H](O[C@H]3C[C@@](C)(OC)[C@@H](O)[C@H](C)O3)[C@@H](C)C(=O)O[C@H](CC)[C@@](C)(O)[C@H](O)[C@@H](C)C(=O)[C@H](C)C[C@@]2(C)O)O[C@H](C)C[C@@H]1N(C)C
inactive: Potency [1] | Potency [2] | Potency [3] | Potency [4]

CC(C)c1ccc2ncccc2c1
inactive: Potency [1] | Potency [2] | Potency [3] | Potency [4]

C[C@]12CC[C@@H]3c4ccc(O)cc4C[C@@H](CCCCCCCCCS(=O)CCCC(F)(F)C(F)(F)F)[C@H]3[C@@H]1CC[C@@H]2O (stereo not given in full)
inactive: Potency [1] | Potency [2] | Potency [3] | Potency [4]

COC(C)(C)OC
inactive: Potency [1] | Potency [2] | Potency [3] | Potency [4]

O=c1oc2c(O)c(O)cc3c(=O)oc4c(O)c(O)cc1c4c23
inactive: activity, negative = inhibition [1] -4.32% [at 23.6 µM] | activity change, negative = inhibition [2] 3.59% [at 23.6 µM] | activity change, negative = inhibition [3] 4.39% [at 23.8 µM] | activity change, negative = inhibition [4] -1.34% [at 23.6 µM]

CC(C(=O)O)c1ccc(-c2ccccc2)c(F)c1 (stereo not given)
inactive: Potency [1] | Potency [2] | Potency [3] | Potency [4]

CC[C@]12CCCN3CCc4c(n(c5ccccc45)C(=O)C1)[C@@H]32
inactive: Potency [1] | Potency [2] | Potency [3] | Potency [4]
